Laboratory results published in the supplement of paper PMC3545927.
Some of the results follow. No count for the full screen is at hand.

Target: furin, P09958
Test: furin cleavage Z-score vs untreated control; higher = more cleavage, active = 3.5 or more, inactive = 1 or less, 8 variable residues between constant flanks
Protocol: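 Multiplexed peptide-cDNA fusion cleavage assay. 8-mer variable peptides flanked by constant Cys-Ala (N-term) and Ala-Gly-Asn-Ala-Ser-Ala-Ser-Ala (C-term) and conjugated to a cDNA oligonucleotide were bead-immobilised via the N-terminus. They were treated with purified furin at a 1:10 enzyme:substrate ratio in 50 mM HEPES pH 7.5, 1 mM CaCl2, 100 mM NaCl for 7.5, 15 or 30 min. Released cDNA was counted by next-generation sequencing, and log counts versus no-furin controls were lowess-adjusted and converted to robust Z-scores.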

Chain of furin, P09958 (P09958 whole entry): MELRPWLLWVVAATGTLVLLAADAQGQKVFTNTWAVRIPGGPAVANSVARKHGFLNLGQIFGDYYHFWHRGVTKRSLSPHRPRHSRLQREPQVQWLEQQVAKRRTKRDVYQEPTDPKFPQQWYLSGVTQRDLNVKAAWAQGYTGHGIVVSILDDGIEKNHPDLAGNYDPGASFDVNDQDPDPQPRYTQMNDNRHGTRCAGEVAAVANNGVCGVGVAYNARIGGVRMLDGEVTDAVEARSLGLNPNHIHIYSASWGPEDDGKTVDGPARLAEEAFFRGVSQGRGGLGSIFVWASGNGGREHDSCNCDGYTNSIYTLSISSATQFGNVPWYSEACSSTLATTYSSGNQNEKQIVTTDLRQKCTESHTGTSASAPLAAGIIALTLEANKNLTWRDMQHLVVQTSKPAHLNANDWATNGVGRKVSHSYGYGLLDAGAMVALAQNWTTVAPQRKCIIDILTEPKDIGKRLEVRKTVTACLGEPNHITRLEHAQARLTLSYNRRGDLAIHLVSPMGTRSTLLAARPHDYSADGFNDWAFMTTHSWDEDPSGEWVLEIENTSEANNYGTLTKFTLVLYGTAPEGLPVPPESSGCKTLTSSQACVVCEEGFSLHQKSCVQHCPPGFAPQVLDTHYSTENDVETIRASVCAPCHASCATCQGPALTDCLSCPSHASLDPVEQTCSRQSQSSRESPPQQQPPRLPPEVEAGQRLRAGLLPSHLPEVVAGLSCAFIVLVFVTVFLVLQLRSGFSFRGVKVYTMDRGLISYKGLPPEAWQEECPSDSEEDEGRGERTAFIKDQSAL

Sequence	furin cleavage Z-score (7.5 min)	furin cleavage Z-score (15 min)	furin cleavage Z-score (30 min)
CATRCFDSTVAGNASASA [HC1481]	1.01	0.491 (inactive)	0.363 (inactive)
CAILQASLLKAGNASASA [HC611]	-0.334 (inactive)	-0.703 (inactive)	-0.0413 (inactive)
CASTPCSACLAGNASASA [HC2560]	0.847 (inactive)	-0.78 (inactive)	0.791 (inactive)
CAILEVVTSTAGNASASA [HC2264]	-1.51 (inactive)	-0.366 (inactive)	0.122 (inactive)
CAMTECSQHLAGNASASA [HC1698]	0.478 (inactive)	0.668 (inactive)	0.28 (inactive)
CAVTCCSMSYAGNASASA [HC2018]	0.12 (inactive)	-1.47 (inactive)	-1.48 (inactive)
CANAEDVVCCAGNASASA [HC1367]	-0.652 (inactive)	-1.38 (inactive)	-0.581 (inactive)
CANCSRKRRTAGNASASA [FS-551]	9.83 (active)	9.81 (active)	7.5 (active)
CAIDRRIARFAGNASASA [FS-539]	1.87	1.35	3.96 (active)
CAIDTLTCGFAGNASASA [HC222]	0.261 (inactive)	-0.013 (inactive)	0.099 (inactive)
CAISERQARFAGNASASA [FS-171]	0.813 (inactive)	-0.669 (inactive)	1.86
CANCSREARGAGNASASA [FS-832]	-1.13 (inactive)	-0.942 (inactive)	-0.54 (inactive)
CAPGSRKRRTAGNASASA [FS-1147]	11.2 (active)	13.8 (active)	9.92 (active)
CANCSIYPGHAGNASASA [HC313]	0.763 (inactive)	-0.054 (inactive)	0.871 (inactive)
CAVVNRKARFAGNASASA [FS-208]	6.98 (active)	8.16 (active)	8.51 (active)
CASTPCSMHLAGNASASA [HC2526]	0.123 (inactive)	0.577 (inactive)	0.242 (inactive)

Sequence	furin cleavage Z-score (7.5 min)	furin cleavage Z-score (15 min)	furin cleavage Z-score (30 min)
CAVHGCPLPPAGNASASA [HC1316]	-0.297 (inactive)	0.367 (inactive)	0.0305 (inactive)
CAEEECSQHLAGNASASA [HC1672]	0.0201 (inactive)	1.31	0.995 (inactive)
CAGDRVYIHPAGNASASA [EK2]	-0.225 (inactive)	-0.247 (inactive)	-0.383 (inactive)
CAMEHCSQHLAGNASASA [HC1715]	-0.776 (inactive)	-0.0908 (inactive)	0.617 (inactive)
CAHPDATYSRAGNASASA [HC455]	-0.242 (inactive)	-1.51 (inactive)	-2.12 (inactive)
CATRSRRGRFAGNASASA [FS-204]	2.71	5.35 (active)	4.64 (active)
CASWNRVARTAGNASASA [FS-199]	4.98 (active)	4.02 (active)	5.03 (active)
CAQRSRQKKTAGNASASA [FS-1392]	-1.4 (inactive)	-0.885 (inactive)	0.286 (inactive)
CAPWITPRCLAGNASASA [HC461]	1.9	1.18	0.0858 (inactive)
CAHHNLVYSTAGNASASA [HC1387]	0.206 (inactive)	0.355 (inactive)	0.257 (inactive)
CAPMSRGDRFAGNASASA [FS-701]	-0.701 (inactive)	-0.0648 (inactive)	0.556 (inactive)
CASWTGALVTAGNASASA [HC1373]	1.05	1.42	0.57 (inactive)
CAMPRRRGRFAGNASASA [FS-1037]	-0.497 (inactive)	1.44	2.55
CALWSRYGRFAGNASASA [FS-1034]	0.532 (inactive)	1.92	-0.157 (inactive)
CAQWIRVKRTAGNASASA [FS-372]	10 (active)	8.77 (active)	8.64 (active)
CAPGSRKARFAGNASASA [FS-280]	7.61 (active)	8.81 (active)	9.66 (active)
